Reference: PMC11006913

molecular target: HOXC9 (Homo sapiens, UniProt P31274 178-260, K195R); assay: PBM; 200 nM protein, PBS; conditions: dsDNA, one strand shown
Sequence (P31274 178-260 K195R): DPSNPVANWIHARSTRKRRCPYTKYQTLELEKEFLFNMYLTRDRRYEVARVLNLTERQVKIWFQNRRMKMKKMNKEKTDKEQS

Sequence | binding signal
CACAATTA | 11.7 upbm affinity estimate (log intensity, higher = more binding, comparable within an allelic series)
TCCAGGGA | 9.73 upbm affinity estimate (log intensity, higher = more binding, comparable within an allelic series)
CACTAATA | 11.3 upbm affinity estimate (log intensity, higher = more binding, comparable within an allelic series)
ACGATAAA | 11.7 upbm affinity estimate (log intensity, higher = more binding, comparable within an allelic series)
TCGGGCCA | 9.7 upbm affinity estimate (log intensity, higher = more binding, comparable within an allelic series)
ACGTTGGG | 9.64 upbm affinity estimate (log intensity, higher = more binding, comparable within an allelic series)
CTATAGAA | 11.1 upbm affinity estimate (log intensity, higher = more binding, comparable within an allelic series)
CCTCCCAG | 9.59 upbm affinity estimate (log intensity, higher = more binding, comparable within an allelic series)
ATGTTAAC | 11.1 upbm affinity estimate (log intensity, higher = more binding, comparable within an allelic series)
CACGCGGG | 9.44 upbm affinity estimate (log intensity, higher = more binding, comparable within an allelic series)
ATTTGTTC | 11 upbm affinity estimate (log intensity, higher = more binding, comparable within an allelic series)
CGGGCCAG | 9.64 upbm affinity estimate (log intensity, higher = more binding, comparable within an allelic series)
TGATTGCA | 11.1 upbm affinity estimate (log intensity, higher = more binding, comparable within an allelic series)
CCGGGTAC | 9.59 upbm affinity estimate (log intensity, higher = more binding, comparable within an allelic series)
CCCAGGTC | 9.66 upbm affinity estimate (log intensity, higher = more binding, comparable within an allelic series)
CGGAGCCC | 9.46 upbm affinity estimate (log intensity, higher = more binding, comparable within an allelic series)
CCCCCCAC | 9.36 upbm affinity estimate (log intensity, higher = more binding, comparable within an allelic series)
CTTATAAA | 11.3 upbm affinity estimate (log intensity, higher = more binding, comparable within an allelic series)
CCCCCCTC | 9.44 upbm affinity estimate (log intensity, higher = more binding, comparable within an allelic series)
AGGTGGGG | 9.9 upbm affinity estimate (log intensity, higher = more binding, comparable within an allelic series)

Sequence | binding signal
AGTAATAA | 12.3 upbm affinity estimate (log intensity, higher = more binding, comparable within an allelic series)
GAGGGTCC | 9.32 upbm affinity estimate (log intensity, higher = more binding, comparable within an allelic series)
CCTGCCGC | 9.4 upbm affinity estimate (log intensity, higher = more binding, comparable within an allelic series)
CCCTGCGG | 9.55 upbm affinity estimate (log intensity, higher = more binding, comparable within an allelic series)
GCGTCGCC | 9.69 upbm affinity estimate (log intensity, higher = more binding, comparable within an allelic series)
ACTTTACG | 11.5 upbm affinity estimate (log intensity, higher = more binding, comparable within an allelic series)
AGGGGCTC | 9.39 upbm affinity estimate (log intensity, higher = more binding, comparable within an allelic series)
GCAGCGCC | 9.72 upbm affinity estimate (log intensity, higher = more binding, comparable within an allelic series)
AGATTAAA | 11.2 upbm affinity estimate (log intensity, higher = more binding, comparable within an allelic series)
ATAGTCAA | 10.7 upbm affinity estimate (log intensity, higher = more binding, comparable within an allelic series)
CTGCATAA | 11.2 upbm affinity estimate (log intensity, higher = more binding, comparable within an allelic series)
AGCCGTGG | 9.64 upbm affinity estimate (log intensity, higher = more binding, comparable within an allelic series)
GGAGAACC | 9.48 upbm affinity estimate (log intensity, higher = more binding, comparable within an allelic series)
CCTCTCCA | 9.58 upbm affinity estimate (log intensity, higher = more binding, comparable within an allelic series)
CCTACTCG | 9.67 upbm affinity estimate (log intensity, higher = more binding, comparable within an allelic series)
CGCGGGAG | 9.47 upbm affinity estimate (log intensity, higher = more binding, comparable within an allelic series)
ATTTAATA | 12.4 upbm affinity estimate (log intensity, higher = more binding, comparable within an allelic series)
CTGCCTCC | 9.62 upbm affinity estimate (log intensity, higher = more binding, comparable within an allelic series)
CTCCACGC | 9.69 upbm affinity estimate (log intensity, higher = more binding, comparable within an allelic series)
